Screening data from PubChem.
Sampled rows, rich in hits. Any-hit rate of the full collection: about 2.3%.
ERp5 block = blocks human ERp5 reductase activity on insulin | Q15084 | ERp5 insulin aggregation, absorbance 650 nm, 90 min | inhibition, % at 9.99 µM | 350,000 tested, 0.05% active | AID 651711;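 active means mean replicate inhibition above about 25%, with every replicate also reaching it, limit read from the data, passing the limit was not always enough; inconclusive means only one of those two criteria met; inactive means neither criterion met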
Target sequence (Q15084 whole entry, looked up): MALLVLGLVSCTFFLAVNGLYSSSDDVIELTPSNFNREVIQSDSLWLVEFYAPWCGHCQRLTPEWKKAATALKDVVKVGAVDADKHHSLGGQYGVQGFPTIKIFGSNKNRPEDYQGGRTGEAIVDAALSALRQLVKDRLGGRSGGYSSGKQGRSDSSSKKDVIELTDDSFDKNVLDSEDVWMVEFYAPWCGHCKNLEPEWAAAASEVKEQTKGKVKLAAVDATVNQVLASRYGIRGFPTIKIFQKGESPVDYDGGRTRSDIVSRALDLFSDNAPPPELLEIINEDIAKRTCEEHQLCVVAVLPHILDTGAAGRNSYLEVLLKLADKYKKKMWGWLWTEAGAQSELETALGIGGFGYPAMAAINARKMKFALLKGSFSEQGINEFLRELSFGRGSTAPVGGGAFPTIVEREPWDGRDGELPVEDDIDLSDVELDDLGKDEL
SIRT5 block = inhibitors of human sirtuin-5 desuccinylase | 330,000 tested, 1.1% active | Q9NXA8 | inhibition, % at 15 µM | Purified SirT5, succinyl-peptide AMC, trypsin-coupled fluorescence; in the data active means inhibition above about 15%; inconclusive means no clear call, values can overlap the other calls
DENV2 CPE rescue = inhibitors of DENV2 cytopathic effect; DENV2-infected cells, cytopathic effect rescue, plate reader; CPE inhibition, % at 9.99 µM; 350,000 tested, 1.7% active; AID 651640; in the data active means CPE inhibition above about 20%, passing the limit was not always enough; inconclusive means no clear call, values can overlap the other calls; tested in BHK-21 cells;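 further: 0% = median of neutral control wells and 100% = median of positive control wells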
Rtt109 Vps75 = C. albicans Rtt109 histone acetyltransferase inhibition; Q5AAJ8; purified Rtt109/Vps75, ThioGlo CoA-SH fluorescence, 4 h; inhibition, % at 34.9 µM; 330,000 tested, 0.16% active;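 active means inhibition of at least 50% in every replicate; inconclusive means best replicate reaches 50% inhibition but some replicates fall short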
PDI turbidity = blocks human protein disulfide isomerase activity; P07237; PDI insulin aggregation turbidity, A650, 90 min; inhibition, % at 10 µM; 350,000 tested, 0.052% active; AID 588391;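 active means mean inhibition across replicates of 30% or more, whatever share of single replicates reach that level; inconclusive means mean inhibition below 30% while every single replicate reaches 30%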
Numbers without * were called inactive; ? = inconclusive; · = not tested or not shown.

SMILES	ERp5 block	SIRT5 block	DENV2 CPE rescue	Rtt109 Vps75	PDI turbidity
O=C(C[C@@H]1CC[C@H]2[C@@H](COC[C@@H](O)CN2C(=O)c2ccncc2)O1)Nc1ccc(-c2ccccc2)cc1	2	4	21*	·	·
COc1ccc(-c2cc(=O)c3c(OC)c(OC)c(OC)c(OC)c3o2)cc1OC	-3	2	-3	4	-7
COc1ccccc1-c1ccc2c(c1)O[C@@H](CN(C)S(=O)(=O)c1ccc(F)cc1)[C@@H](C)CN([C@@H](C)CO)S2(=O)=O	-3	23*	-6	·	·
COc1ccc(NC(=O)CN(C)C(=O)CCSc2ccc(C)cc2)cc1	-1	-3	62*	1	0
Cc1ccccc1N=Nc1ccc(O)c2ncccc12	6	-1	-1	9	-3
CCc1ccc(/C=C2/SC(=S)N(CCC(=O)NCCCN3CCOCC3)C2=O)cc1	8	-3	2	2	4
C#CCOCCOCCOCCNc1nc(N2CCN(C(=O)[C@H](CCCN=C(N)N)n3cc(C(N)[C@@H](C)CC)nn3)CC2)nc(N2CCN(C(=O)[C@H](CCCCN)n3cc([C@@H](N)CC(N)=O)nn3)CC2)n1 (stereo not given in full)	1	-3	3	80*	3
C[C@@H]1CN([C@H](C)CO)S(=O)(=O)c2ccc(-c3ccccc3)cc2O[C@H]1CN(C)Cc1cccc(F)c1	-4	0	12	·	·
CCC(=O)N[C@@H]1C=C[C@@H](CC(=O)NCc2ccccc2F)O[C@H]1CO	3	-2	2	·	·
CO[C@@H]1CN(C)C(=O)c2ccc(NC(=O)C3CC3)cc2OC[C@H](C)N(C(=O)NC(C)C)C[C@H]1C	3	-4	-6	·	·
N#C[C@H]1[C@@H](c2ccccc2C2=CCCCC2)[C@H](CO)N1C(=O)CN1CCOCC1	0	-1	43*	·	·
CC(C)NC(=O)Nc1ccc2c(c1)C(=O)N([C@@H](C)CO)C[C@H](C)[C@@H](CN(C)C(=O)Nc1cccc3ccccc13)O2	-3	4	?	·	·
C[C@H]1CN([C@@H](C)CO)C(=O)c2cccc(NS(=O)(=O)c3cccs3)c2O[C@H]1CN(C)C(=O)NC1CCCCC1	-5	0	11	·	·
O=C(CN1CCOCC1)N1CCCCN2[C@H](CO)[C@H](c3ccc(/C=C/c4ccccc4)cc3)[C@H]2C1	-5	5	54*	·	·
CCc1cnc(N2[C@@H](C#N)[C@@H](c3ccccc3)[C@@H]2CO)s1	-2	1	49*	·	·
C[C@H](CO)N1C[C@H](C)[C@@H](CN(C)C)Oc2ncc(C3=CCCC3)cc2C1=O	3	0	1	·	·
COC(=O)[C@@H](Cc1ccccc1)NC(=O)/C=C/[C@H]1O[C@@H](n2cnc3c(NC(=O)c4ccccc4)ncnc32)[C@H](O)[C@@H]1O	-2	31*	5	·	·
CCc1ccccc1NC(=O)CNC(=O)CNC(=O)c1cccs1	4	53*	-16	-10	9
O=C(C[C@H]1CC[C@@H](NC(=O)NC2CCCCC2)[C@@H](CO)O1)NCc1ccccc1	2	-2	-1	·	·
CO[C@H]1CN(C)C(=O)c2cc(NS(C)(=O)=O)ccc2OC[C@H](C)N(Cc2nccs2)C[C@H]1C	3	14	-9	·	·
Cc1ccc(C(=O)c2c3ccc([N+](=O)[O-])cc3[n+]([O-])n2CCCC(N)=O)cc1	2	·	70*	1	2
Cc1ccc(CNC(=O)c2cccc3c2C(=O)c2ccc(N4CCOCC4)cc2S3(=O)=O)cc1	0	·	31*	-17	-2
CN(C)CC(=O)N1CCCCN2[C@H](CO)[C@H](c3ccc(-c4cccnc4)cc3)[C@@H]2C1	1	-1	22*	·	·
Cc1cc(=O)oc2cc(OCC(=O)NCCCN3CCCC3=O)c(Cl)cc12	7	3	0	1	9
CCNC(=O)C[C@@H]1CC[C@H]2[C@H](COc3ccc(NC(=O)Nc4cccc(C)c4)cc3C(=O)N2C)O1	0	7	?	·	·
SMILES	ERp5 block	SIRT5 block	DENV2 CPE rescue	Rtt109 Vps75	PDI turbidity
COc1ccc(CN(C)C[C@@H]2OCCCC[C@@H](C)Oc3ccc(NS(=O)(=O)c4c(C)noc4C)cc3C(=O)N([C@@H](C)CO)C[C@@H]2C)cc1	-2	·	-1	·	·
C[C@H](CO)N1C[C@H](C)[C@H](CN(C)C)Oc2cc(C#CC3(O)CCCC3)ccc2S1(=O)=O	2	-1	26*	·	·
CCCC#Cc1cnc2c(c1)C(=O)N([C@@H](C)CO)C[C@@H](C)[C@@H](CN(C)C(=O)c1ccc3c(c1)OCO3)O2	-1	1	·	·	·
O=C(Nc1ccc(F)cc1)N1C[C@@H]2[C@H](c3ccccc31)[C@H](CO)N2Cc1cocn1	3	0	-1	·	·
COc1ccccc1C(=O)Nc1ccc2c(c1)C(=O)N(C)C[C@@H](OC)[C@H](C)CN(C)[C@@H](C)CO2	0	6	47*	·	·
COc1ccc(CN(C)C[C@H]2OCCCC[C@H](C)Oc3ccc(N(C)C)cc3C(=O)N([C@H](C)CO)C[C@@H]2C)cc1	2	-4	?	·	·
O=C(NCc1ccncc1)c1nc(-c2ccc(C(F)(F)F)cc2)no1	3	19*	·	-6	-2
Cc1nc2scc(C)n2c(=O)c1S(=O)(=O)Nc1ccc(N2CCOCC2)cc1	-3	11	-6	-2	-5
O=C1COc2ccc(C(=O)COC(=O)CCSc3ccc(Cl)cc3)cc2N1	-5	16*	-4	·	-4
CCCNC(=O)N1C[C@@H](C)[C@H](OC)CN(C)C(=O)c2ccc(NC(=O)C3CCC3)cc2OC[C@H]1C	-6	1	40*	·	·
Cc1ccc(F)cc1S(=O)(=O)N[C@@H]1CCN(C(=O)c2ccc(OC(C)C)cc2)C1	-1	-41	-1	·	·
C[C@H](O)C#Cc1ccc2c(c1)O[C@H](CN(C)C(=O)C1CC1)[C@@H](C)CN([C@@H](C)CO)S2(=O)=O	-2	2	57*	·	·
O=S(=O)(/N=C(\c1ccccc1)N1CCOCC1)c1cccs1	·	·	·	-13	-2
C[C@H]1CN([C@@H](C)CO)C(=O)c2cccc(NC(=O)c3ccc(-c4nccs4)cc3)c2O[C@H]1CN(C)C(=O)Nc1ccccc1	-5	0	-1	·	·
O=C(C[C@H]1CC[C@@H](NC(=O)Nc2ccc3c(c2)OCO3)[C@@H](CO)O1)NCCCN1CCOCC1	·	-6	·	·	·
C[C@@H]1CN([C@@H](C)CO)C(=O)c2cc(C#CCN(C)C)cnc2O[C@@H]1CN(C)C(=O)c1cccc(F)c1	-10	-2	-1	·	·
O=C1NC(c2ccccc2)CCO1 (stereo not given)	-2	·	-20	5	2
O=C(C[C@H]1CC[C@@H]2[C@H](COC[C@H](O)CN2Cc2cccc(C(F)(F)F)c2)O1)NCc1ccc(F)cc1	4	1	-11	·	·
COc1ccc2c3c(n(C)c2c1)[C@@H](CO)N(S(C)(=O)=O)CC31CCN(C(=O)C2CC2)CC1	-4	·	7	·	·
C[C@@H]1CN([C@H](C)CO)C(=O)c2c(c3ccccc3n2C)-c2ccccc2CO[C@@H]1CN(C)S(=O)(=O)c1ccc(Cl)cc1	-6	19*	-1	·	·
Cc1noc(C)c1NC(=O)N(C)C[C@@H]1OCCCC[C@H](C)Oc2ccc(NS(=O)(=O)c3c(C)noc3C)cc2C(=O)N([C@@H](C)CO)C[C@H]1C	-4	-3	3	·	·
Cc1ccc(S(=O)(=O)N(C)C[C@@H]2Oc3ccc(NC(=O)c4ccncc4)cc3C(=O)N([C@H](C)CO)C[C@@H]2C)cc1	1	-3	5	·	·
Cc1ccsc1C(=O)NNC(=O)CCN1CCN(c2ccccc2)CC1	-3	19*	-6	?	-6
Cc1ccc(NC(=O)N2CCN(C(=O)c3ccco3)CC2)cc1Cl	1	-1	38*	-10	-14
